The full ranking holds about 68,000 sequences; the median of “fluorescence intensity (a.u.)” is about 9,100, and the highest 2% start at about 16,000. The entries come from a sample that favours the highest values as a whole.

OsWRKY34, sequence (Q0JBA9 entry or part of it): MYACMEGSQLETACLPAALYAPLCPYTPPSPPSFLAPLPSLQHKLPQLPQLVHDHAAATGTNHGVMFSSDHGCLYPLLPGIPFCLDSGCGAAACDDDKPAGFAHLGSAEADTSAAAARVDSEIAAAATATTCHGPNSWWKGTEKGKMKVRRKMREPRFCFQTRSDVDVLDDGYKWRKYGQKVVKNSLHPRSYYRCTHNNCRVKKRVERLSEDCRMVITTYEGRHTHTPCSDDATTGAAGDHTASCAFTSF

In this assay the target is OsWRKY34 (Oryza sativa, UniProt Q0JBA9 1-250). Briefly: protein-binding microarray (RPBM); PBS, 2% BSA, 51.3 ng/ul salmon testes DNA, 50 uM zinc acetate, 200 nM TF, 25 C, 1 h; high values mean tight binding. The settings on record: protein: recombinant; tags: N-terminal polyhistidine and DsRed monomer fusion (pET32a); label: CyDye5-dUTP incorporated in the synthesized complementary strand; 3' TTTTT single-stranded linker to array surface; dsDNA, one strand shown. A digest of the protocol:
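Ni–NTA purification followed expression in E. coli BL21-CodonPlus of transcription factors fused N-terminally to a polyhistidine tag and DsRed. At 200 nM in PBS with 2% BSA, salmon testes DNA and 50 µM zinc acetate, the protein was incubated for 1 h at 25 °C with a custom Agilent array that had been primer-extended with Cy5-dUTP and blocked with 2% BSA. After washing, the array was read on an Axon 4000B scanner. The binding signal is per-feature fluorescence intensity in arbitrary units.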
“ACCCAAAGCCACCCGCAACAACCGACGACGACGACGACCGCGGAGTCACCTAGTGCAG”: the binding signal is 18200 fluorescence intensity (a.u.).

For “ATTTTTGACGCCGTTGACTTTTTTTAAATATGTTTGACCGCGGAGTCACCTAGTGCAG”, the binding signal is 46900 fluorescence intensity (a.u.).

Consider “CTGACCACCAACAGGGTCACTGTCGCGTTTGCTCGATACTCGGAGTCACCTAGTGCAG”, for which the binding signal was 9920 fluorescence intensity (a.u.).

For the sequence “GCTTTGAACACTCATCTCCTCACCGTGTTTGTTAGAGCTCCGGAGTCACCTAGTGCAG”, the binding signal is 11200 fluorescence intensity (a.u.).

Consider “TTGTTGATTTTTTTTCAGAATTTTTATCACTATTTGTCTTCGGAGTCACCTAGTGCAG”, for which the binding signal was 8570 fluorescence intensity (a.u.).

For the sequence “CCCGGCCGCTCTCTCCGGGTGGGGTGGTGGGTGGCAAGGGCGGAGTCACCTAGTGCAG”, the binding signal is 21100 fluorescence intensity (a.u.).

Consider “ACACACTACTACTACTCTTCTCCCTCTCCATCTCTTCCCTCGGAGTCACCTAGTGCAG”, for which the binding signal was 8320 fluorescence intensity (a.u.).

Regarding “TCAAAATGTTTAACGCCGTTGACTTTTTAGCACATTTTTGCGGAGTCACCTAGTGCAG”, the binding signal was 33000 fluorescence intensity (a.u.).

As for “CACAATAGACCACCCGAAACCACATCTTCAACACTTCAATCGGAGTCACCTAGTGCAG”, the binding signal was 8530 fluorescence intensity (a.u.).

Take “TTTGGTTACCGCATTTTTGTGTTCTTCTGTGCAGTTTAGCCGGAGTCACCTAGTGCAG”: the binding signal is 8150 fluorescence intensity (a.u.).

Turning to “GTGGGGTTGGGTTACGTGGTGGAGCTGAGCCCGGCGGCGCCGGAGTCACCTAGTGCAG”, the binding signal was 11600 fluorescence intensity (a.u.).

As for “TACTACCTCCGTTTTTAATAGATGACGCCGTTGACTTTTTCGGAGTCACCTAGTGCAG”, the binding signal was 23700 fluorescence intensity (a.u.).

As to “GAGTGGGTGTGGGTTTTCTAGTGGGCAGATTTAGTTTTAACGGAGTCACCTAGTGCAG”, the binding signal is 17200 fluorescence intensity (a.u.).

Take “AATTACTATAACACATCTTCCTAACAAATGCACCTCAATACGGAGTCACCTAGTGCAG”: the binding signal is 8050 fluorescence intensity (a.u.).

On to “ATCGCCATATAGGCGCCACGTGGAACGAAGACTCGGTCAACGGAGTCACCTAGTGCAG”, for which the binding signal was 9350 fluorescence intensity (a.u.).

Regarding “ACTATCTTAGCCATTCCAACGCCGTCTTTCCTCGGTCCTCCGGAGTCACCTAGTGCAG”, the binding signal is 12500 fluorescence intensity (a.u.).

In the case of “GAGTGGTGGAGGGTTGTGATTGGATGAGTAGTGGAGGTAGCGGAGTCACCTAGTGCAG”, the binding signal is 8760 fluorescence intensity (a.u.).

As to “TTGTTTCCTATACTTCCTACCAAATGTTCTGATTTTACTGCGGAGTCACCTAGTGCAG”, the binding signal is 9520 fluorescence intensity (a.u.).

Regarding “AGACATTTTTCTTTCTCGTGGATATTTACGCCTTTCTTGACGGAGTCACCTAGTGCAG”, the binding signal was 8790 fluorescence intensity (a.u.).

With “AATTATTTTCATTTGCTAAGTTACTATTTCGCATTTTTTTCGGAGTCACCTAGTGCAG”, the binding signal is 8650 fluorescence intensity (a.u.).

Consider “CCGCGGTGGGGCATGGTGGTGAGGTGGGAGGGAGGGAGCTCGGAGTCACCTAGTGCAG”, for which the binding signal was 17100 fluorescence intensity (a.u.).

In the case of “GTTTCTTGGTCGTGGGGTCGAGGAGGTGGTGGGTGGTGGTCGGAGTCACCTAGTGCAG”, the binding signal is 14800 fluorescence intensity (a.u.).

On to “TCTTCATTTCCGTGTTCAGCAGCTTTGCAATAATTTCTATCGGAGTCACCTAGTGCAG”, for which the binding signal is 11900 fluorescence intensity (a.u.).

For “TATCTAATAATTGGATGGTTACAACCAAATACTTCTACATCGGAGTCACCTAGTGCAG”, the binding signal was 9870 fluorescence intensity (a.u.).

In the case of “TTTTGCTTTGGTTGGTTTGCTCGTTTTTTTTTTCTTTTCTCGGAGTCACCTAGTGCAG”, the binding signal is 19600 fluorescence intensity (a.u.).

For the sequence “GGCGGCGGTGATTCGGGGATGCGGCGCGGCGGGGAGGAGGCGGAGTCACCTAGTGCAG”, the binding signal is 10100 fluorescence intensity (a.u.).

On to “TCGCTGCTCTGCCCTTTTCCCTTTTTTTTTCTTTCTTCATCGGAGTCACCTAGTGCAG”, for which the binding signal is 10200 fluorescence intensity (a.u.).

In the case of “CTTATACATTGGGTTGAGGGTTTTTTTGGTTGAGTTCGGCCGGAGTCACCTAGTGCAG”, the binding signal was 9220 fluorescence intensity (a.u.).

On to “GTTTTTTTTTTTCCTTTCACTTCCTTCCTGGGCTTTATTTCGGAGTCACCTAGTGCAG”, for which the binding signal is 17300 fluorescence intensity (a.u.).

Consider “GTGCCTAACAATCTGCTGCTTTTTACCCGCCAAGTATCTTCGGAGTCACCTAGTGCAG”, for which the binding signal is 8180 fluorescence intensity (a.u.).

In the case of “GGTTTGTTTGTCAACCTCGGGGTGGTTGGGTACTTGGGTTCGGAGTCACCTAGTGCAG”, the binding signal was 11000 fluorescence intensity (a.u.).

Consider “ATGGTTTTTCAGGGTTGGATTTATGTGTGGTCAGTTTAAACGGAGTCACCTAGTGCAG”, for which the binding signal is 12000 fluorescence intensity (a.u.).

In the case of “AGGTGAGAGGAGGAGAGAGACGGGTTTAGGGCTTTAGGAGCGGAGTCACCTAGTGCAG”, the binding signal was 8040 fluorescence intensity (a.u.).

Consider “TTTGACCAACCGAAACTCGACGGCCCACCCACCAACCACCCGGAGTCACCTAGTGCAG”, for which the binding signal was 9420 fluorescence intensity (a.u.).

On to “AGAGGGGACTGGGGAGGGGAGGGGCGGCGCTCGCTGGCTTCGGAGTCACCTAGTGCAG”, for which the binding signal was 17500 fluorescence intensity (a.u.).

As to “TTTAACCTAAACCACATGTGAATTTCTTCTTATGTATTCCCGGAGTCACCTAGTGCAG”, the binding signal is 8700 fluorescence intensity (a.u.).

For “ACTGTGAATGTGTGACTAAATGGGCCGAGCCCAACTACTACGGAGTCACCTAGTGCAG”, the binding signal is 9860 fluorescence intensity (a.u.).

Consider “TTTCATGTCGCTCCTTGTCGTTGCTGCTCTTTGGGTGCAACGGAGTCACCTAGTGCAG”, for which the binding signal is 11100 fluorescence intensity (a.u.).

Consider “AAGACACAGCTTCAACACGTAACCTATGCACTACACACTACGGAGTCACCTAGTGCAG”, for which the binding signal is 11700 fluorescence intensity (a.u.).

“TTCACTTTCACCTCGCCGTCTTGGTTGTCTTGCCGTCTTTCGGAGTCACCTAGTGCAG”: the binding signal was 20200 fluorescence intensity (a.u.).

Consider “TCCTTCTGTCACCATTCGATTCCCAAACTCTCGCCGCCGCCGGAGTCACCTAGTGCAG”, for which the binding signal is 9140 fluorescence intensity (a.u.).

Regarding “GTCAAACATCAACTTTTCCGTCACATCAAATGTTTGGACACGGAGTCACCTAGTGCAG”, the binding signal was 8670 fluorescence intensity (a.u.).

Consider “GGCCGGCGACGCTGAACGGGGTGGGGTAGTCTGCTATTTACGGAGTCACCTAGTGCAG”, for which the binding signal is 18000 fluorescence intensity (a.u.).

With “TGGTTCTTGCTCTTGTTCTTGCTGCTGCTGCTTTTGCTCTCGGAGTCACCTAGTGCAG”, the binding signal is 9380 fluorescence intensity (a.u.).

Consider “GAAAAATTGTCCCTTTTTATTTGGGAGGGGAGGGAGGAGGCGGAGTCACCTAGTGCAG”, for which the binding signal is 17100 fluorescence intensity (a.u.).

In the case of “AGTTTTGTTTCTTTCCTGTTCACAGTTCACCTTTGCCTTTCGGAGTCACCTAGTGCAG”, the binding signal is 12400 fluorescence intensity (a.u.).

For “GCATTAGAACGAGCGCACCCACTTTCAGTTCTCAAATTATCGGAGTCACCTAGTGCAG”, the binding signal is 8670 fluorescence intensity (a.u.).

As to “TCTCTTTTCTCATTTATTCACTTGCCACATCATTTTTCATCGGAGTCACCTAGTGCAG”, the binding signal was 8900 fluorescence intensity (a.u.).

As to “TGAGTCCTTACCTCTCTCTCTCCAATGTTCGTCTGCGGCACGGAGTCACCTAGTGCAG”, the binding signal was 8390 fluorescence intensity (a.u.).

With “TTTTCTATTTCCCACTACTTTTCGTCATTTTTCTAATATTCGGAGTCACCTAGTGCAG”, the binding signal is 18100 fluorescence intensity (a.u.).

As to “AAGCAGCAAAAGTCACACATACACTCTCTCTGCTACTACTCGGAGTCACCTAGTGCAG”, the binding signal is 8160 fluorescence intensity (a.u.).

Turning to “TGTTTCTATCTCGTATCTTCTCTTCCAAGCATGTATTTCCCGGAGTCACCTAGTGCAG”, the binding signal was 8650 fluorescence intensity (a.u.).

Take “AAGGCGGGAGGTTGAGAGAGAGATAAGGGAGAGAGAGGGGCGGAGTCACCTAGTGCAG”: the binding signal is 8120 fluorescence intensity (a.u.).

On to “CCGACCCGACCCGACCACCCACCGGCGAGGCCCACTCCGTCGGAGTCACCTAGTGCAG”, for which the binding signal was 8620 fluorescence intensity (a.u.).

Turning to “GTCACCAGTGTCCGCCAATAATTTGCACATCTTCTCATATCGGAGTCACCTAGTGCAG”, the binding signal was 10300 fluorescence intensity (a.u.).

(Values after paper PMC7819943, “Rice protein-binding microarrays: a tool to detect cis-acting elements near promoter regions in rice”.)
